Bioassay records as filed in PubChem.
Shown is part of a subset that was picked to be rich in hits.
ER stress death = protection against thapsigargin ER stress killing – CSM14.1 cells, ATP luminescence, primary screen. CSM14.1 thapsigargin ER stress survival. relative survival (cellular ATP), % at 15 µg/mL (by protocol). hit rate 0.33% among 48,000. AID 1010, 2008;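 active = survival measured by cellular ATP above 50% at 15 µg/ml in the first screen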;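 also: cell death triggered by about 15 µM thapsigargin; ATP read 24 h after thapsigargin was added; plate controls were thapsigargin with DMSO for no effect and DMSO without thapsigargin for full effect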
Numbers without * were called inactive.

SMILES | ER stress death
C/C(=N\NC(=O)c1ccccn1)c1ccc(F)cc1 | 3.9
COc1ccc(NC(=O)c2cc(-c3ccc(OC)cc3OC)nc3ccccc23)c(OC)c1 | 4.0
CCOc1ccccc1N1CCN(C(=O)c2sc3ccccc3c2Cl)CC1 | 125.3*
O=C1C=C(Nc2ccccc2C(=O)O)CC(c2ccccc2)C1 (stereo not drawn) | 12.4
Cc1ccc(C2Nc3ccccc3NC3=C2C(=O)CC(c2ccc(Cl)cc2)C3)cc1[N+](=O)[O-] (stereo not drawn) | 6.7
O=C(c1cccc(F)c1)N1CCN(Cc2cccc(Oc3ccccc3)c2)CC1 | 60.2*
CCCN1C(=O)/C(=C/c2nc3ccccc3c(=O)n2Cc2ccccc2)c2ccccc21 | 2.7
O=C1CC(c2ccc(Cl)cc2)CC2=C1C(c1ccccc1[N+](=O)[O-])Nc1ccccc1N2 (stereo not drawn) | 26.5
COc1cc(NS(=O)(=O)c2cc(Cl)ccc2Cl)c2ncccc2c1 | 3.3
Cc1cc(OCCCCCn2ccnc2)cc(C)c1Cl | 37.0
COc1ccc(NC(=O)CN(c2ccc(Br)cc2)S(C)(=O)=O)cc1OC | 0.0
COc1cccc(NC(=O)CCN2C(=O)/C(=C/c3ccc(C)cc3)SC2=S)c1 | 8.5
COc1ccc(C(=O)N2CCN(Cc3cccc(F)c3)CC2)cc1 | 5.2
COc1ccccc1C1Nc2ccc(C(=O)c3ccccc3)cc2NC2=C1C(=O)CCC2 (stereo not drawn) | 10.2
CN(C)c1ccc(C2Nc3ccc(C(=O)c4ccccc4)cc3NC3=C2C(=O)CCC3)cc1 (stereo not drawn) | 96.9*
O=C(N/N=C/c1ccc(Cl)c([N+](=O)[O-])c1)/C(=C\c1ccc2c(c1)OCO2)NC(=O)c1ccccc1 | 80.8*
COc1ccc(N(CC(=O)Nc2cccc(Br)c2)S(C)(=O)=O)cc1 | 0.5
CCNC(=O)C(=O)Nc1ccccc1OC | 0.1
Cc1ccccc1CN1CCN(C(=O)C(c2ccccc2)c2ccccc2)CC1 | 97.4*
COc1cc(NC(=O)c2cc(Cl)ccc2OC)c(OC)cc1Cl | -3.3
COc1ccccc1OCCCCCCN1CCCC1 | 3.8
Cc1ccc(C(=O)Nc2cccc(C(F)(F)F)c2)o1 | 1.2
COc1ccc(CCNC(=O)/C(=C/c2ccc(Cl)cc2)NC(=O)c2ccc(C)cc2)cc1OC | 0.1
O=C(NCc1ccncc1)C(=O)Nc1nccs1 | 8.0
O=C(C(c1ccccc1)c1ccccc1)N1CCN(Cc2ccc(F)cc2)CC1 | 63.0*
SMILES | ER stress death
COCCNC(=O)/C(=C/c1ccc(C(C)C)cc1)NC(=O)c1ccccc1 | 2.0
CCOc1ccc(Nc2nc(-c3cccs3)cs2)cc1 | 0.0
CC1(C)C(=O)N(Cc2ccccc2)c2ccccc2N1C(=O)c1ccc(Cl)cc1 | 3.8
NC(=O)SCC(=O)Nc1ccc(I)cc1 | 4.1
CC1CC(Nc2ccccc2)c2ccccc2N1C(=O)/C=C/c1ccco1 (stereo not drawn) | 50.8*
CC(C)OP(=O)(OC(C)C)C(Nc1cccc(N)c1)c1cccc(N)c1 (stereo not drawn) | 81.1*
CCOc1ccccc1N1CCN(C(=O)c2cc(OC)c(OC)c(OC)c2)CC1 | -4.0
O=C(CN(c1ccccc1)S(=O)(=O)c1ccccc1[N+](=O)[O-])N1CCOCC1 | 5.7
COc1ccc(C2CC(=O)C3=C(C2)Nc2ccccc2NC3c2cc3c(cc2Cl)OCO3)cc1 (stereo not drawn) | 6.9
NC(=O)c1ccccc1N=Cc1cccc([N+](=O)[O-])c1 | 1.2
Cc1ccc(C(=O)NCc2ccncc2)cc1 | 4.2
COC(=O)c1cc(Nc2nc3ccccc3nc2NS(=O)(=O)c2ccccc2)ccc1Cl | -0.3
COc1ccc(-n2nc3cc(C)c(NC(=O)c4cc(Cl)ccc4OC)cc3n2)cc1 | -0.4
COP(=O)(OC)C(Nc1cc(Cl)cc(Cl)c1)c1cccc(O)c1 (stereo not drawn) | -2.8
CC1CCc2c(sc(NC(=O)CC(c3ccccc3)c3ccccc3)c2C(N)=O)C1 (stereo not drawn) | 0.4
COc1ccc(OC)c(-c2nc(-c3ccccc3)c(-c3cccs3)[nH]2)c1 | 7.0
COc1ccc(C(=O)Nc2ccc(NC(=O)c3cc4ccccc4o3)c(OC)c2)cc1Br | 8.2
O=C(Nc1cccc(C(F)(F)F)c1)c1ccc(I)cc1 | 2.4
Cc1ccc(N(Cc2ccc(C(=O)N/N=C/c3cc(Br)c(C)o3)cc2)S(C)(=O)=O)cc1C | 80.3*
COc1ccc(NC(=O)/C(=C\c2cccc([N+](=O)[O-])c2)NC(=O)c2cccs2)cc1 | -9.1
Cc1ccccc1CN1CCN(C(=O)c2cccc(Cl)c2)CC1 | 1.6
Cc1cc(C)cc(N(CC(=O)NCCSc2nc3ccccc3s2)S(=O)(=O)c2ccccc2)c1 | 1.6
COc1ccc(N=c2ssc3c2-c2ccc(OC)cc2NC3(C)C)cc1 | 5.7
COc1ccc(CN2CCN(C(=O)c3ccccc3)CC2)c(OC)c1OC | 0.8
O=C(c1cccc(F)c1)N1CCN(Cc2cccc(F)c2)CC1 | 6.4
COc1ccc(CCN=Cc2c(O)n(-c3c(Cl)cccc3Cl)c3ccccc23)cc1OC | 119.6*
COc1ccc(CN2CCN(C(=O)c3ccc(-c4ccccc4)cc3)CC2)cc1OC | -6.5
CC(C)CCNC1=CC(=O)CC(c2ccccc2)C1 (stereo not drawn) | -0.7
